The campaign covered roughly 1,200 compounds. About 140 (12%) were called active.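 Rule for the calls: active = fitted curve falls past -35% activity change at a dose under twice the top valid dose, in every replicate test; inconclusive = replicate tests disagree on the call; inactive = the rest, including activity in the opposite direction.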 These entries were drawn from the full list.
assay: CFTR-F508del correctors, dose response, FRT cells, YFP quenching, cherry-pick (AID 743402); details: FRT CFTR-F508del YFP iodide quenching, 24 h, channel opened with forskolin and a potentiator; series mostly up to 26 µM; activity change, negative = more quenching (active): at the top concentration;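 note: compounds act as correctors raising surface CFTR-F508del before acute activation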

SMILES | activity change, negative = more quenching (active)
NCC(=O)NNC(=O)OCC1c2ccccc2-c2ccccc21 | 0% (inactive)
COc1ccc(OC)c(-c2cc(-c3cccnc3)nc(N)c2C#N)c1 | -6.97% (inactive)
COc1cccc(N=Nc2ccc3cccnc3c2O)c1 | 9.79% (inactive)
COc1cc(/C=C2/SC(=Nc3ccc(O)cc3)NC2=O)cc(OC)c1O | -5.56% (inactive)
O=C1NC(=Nc2ccc(O)cc2)S/C1=C/c1ccco1 | -4.74% (inactive)
CC(=O)c1ccc(Nc2cc(C)nc3c(C)cc(C)cc23)cc1 | 12.9% [at 8 µM] (inactive)
COc1ccc(Nc2nc(-c3sc(C)nc3C)cs2)cc1 | -19.2% (inactive)
COc1ccc(-c2ccc3c(c2)[C@H]2[C@H](CCN2S(=O)(=O)c2ccc(OC)cc2)[C@@H](CO)N3C)cc1 | -10.7% (inactive)
Cc1cccc(N2CCN(C(=O)c3c(-c4ccccc4)noc3C)CC2)c1C | 3.33% (inactive)
C[C@@H]1CN([C@@H](C)CO)C(=O)c2cc(NS(=O)(=O)c3ccc(Cl)cc3)ccc2O[C@@H]1CN(C)Cc1ccc(C(F)(F)F)cc1 | 5.3% [at 23.5 µM] (inactive)
Nc1[nH]c(C(=O)c2ccccc2)c(-c2ccccc2C(F)(F)F)c1C(=O)NCCc1c[nH]c2ccccc12 | 31.2% (inactive)
Cc1cc(C)c2nc(Cl)c(CN(Cc3ccco3)C(=O)Nc3ccccc3C)cc2c1 | 13.3% (inactive)
COc1ccc(-c2ccnc(-c3ccc(O)cc3)n2)cc1 | -26.7% (inactive)
O=C(c1ccc(Br)cc1)c1cc([N+](=O)[O-])ccc1N1CCOCC1 | 0% (inactive)
COc1ccc([N+](=O)[O-])cc1Nc1c2ccccc2nc2ccccc12 | -20.9% (inactive)
COC(=O)/C=C/c1ccccc1S(=O)(=O)N(Cc1ccccc1)Cc1ccco1 | 6.25% (inactive)
NS(=O)(=O)c1ccc(S(=O)(=O)N(CCc2ccccc2)Cc2ccccn2)cc1 | 0% (inactive)
CCN1CCN(c2cc(C)c3cc(NC(=O)c4ccc(OC)c(OC)c4)ccc3n2)CC1 | 15.6% (inactive)
N=C1/C(=C/c2cccn2CCOc2ccccc2)C(=O)N=C2SC=C(c3ccccc3)N12 | -19.4% (inactive)
O=C1C=C(NCCc2cc(Br)c(O)c(Br)c2)C(=O)c2ncccc21 | -7.97% (inactive)
Nc1c(C(=O)c2ccco2)oc2ccccc12 | 3.85% (inactive)
Nc1ccn(C2OC(CO)C(O)C2O)c(=O)n1 (stereo unspecified) | 13.3% (inactive)
O=C(CCCl)Nc1nc2c(s1)CCc1ccccc1-2 | 1.61% (inactive)
C[C@H]1CN([C@@H](C)CO)S(=O)(=O)c2ccc(C#CC3CCCCC3)cc2O[C@H]1CN(C)Cc1cccnc1 | 0% (inactive)
CCOC(=O)c1ccc(N2CCOCC2)c(NC(=O)c2c(-c3ccccc3)noc2C)c1 | 0% (inactive)
CCN(CC)c1ccc(/C=N/NC(=O)c2cnccn2)cc1 | -23.3% (inactive)

SMILES | activity change, negative = more quenching (active)
COc1ccc(NC(=O)c2cc(S(=O)(=O)N3CCOCC3)ccc2C)cc1S(=O)(=O)N1CCOCC1 | -6.25% (inactive)
OC[C@@H]1CN(Cc2ccc(-c3ccccc3)cc2)C[C@H](n2cnc3c(NC4CC4)ncnc32)O1 | 6.46% (inactive)
COc1ccccc1NC(=O)CSc1ccc(-c2ccccn2)nn1 | -3.33% (inactive)
COc1ccccc1N=C1SC(C(=O)Nc2cccc(Cl)c2Cl)C(N)=C1C(N)=O (stereo unspecified) | 9.13% (inactive)
CC(C)C[C@H]1CN([C@@H](Cc2ccc(O)cc2)CN2CCC[C@H]2CN2C(=O)C(=O)NC[C@@H]2Cc2ccccc2)C(=O)C(=O)N1CC1CCCCC1 | 33.5% (inactive)
CCC(=O)N1CC2(CCN(Cc3ccc(Cl)cc3)CC2)c2c(n(C)c3cc(OC)ccc23)[C@H]1CO | -6.91% (inactive)
COC(=O)C1=CN(c2ccc(OC)cc2OC)C(N)=C(C#N)C1c1ccccc1F (stereo unspecified) | 6.46% (inactive)
CCCC(=O)NC(c1ccc(Cl)cc1)c1ccc2cccnc2c1O (stereo unspecified) | 3.12% (inactive)
Cc1cccc(NC(=S)N/N=C/c2cccc(O)c2)c1C | 0% (inactive)
Cc1cnc(NC(=O)c2ccc3c(c2)OCCO3)s1 | -20% (inactive)
Cc1cc(Br)cc(/C=N/NC(=O)c2ccc3c(c2)OCO3)c1O | 13.3% (inactive)
O=C(Cc1ccc(Br)cc1)NCc1ccccc1 | -3.12% (inactive)
Cc1nc(N)[nH]c(=O)c1CCCNS(=O)(=O)c1ccc([N+](=O)[O-])cc1 | 11.5% (inactive)
CC(C)CN(CCCNC(=O)CN1C(=O)CSc2ccc(S(=O)(=O)N3CCOCC3)cc21)CC(C)C | 6.25% (inactive)
CCN(CC)C(=O)c1oc2ccc(S(=O)(=O)N3CC(C)CC(C)C3)cc2c1C (stereo unspecified) | 17.5% (inactive)
O=C(N=Nc1c(O)[nH]c2ccc(Br)cc12)c1ccccc1-n1cccc1 | -13.3% (inactive)
Cn1cccc1/C=C1\SC(=Nc2cccc(O)c2)NC1=O | 8.28% (inactive)
Cc1ccc(C2NC(=O)c3ccccc3N2)c(C)c1 (stereo unspecified) | 3.33% (inactive)
Cn1cc(C(=O)N/N=C/c2ccc3c(c2)OCO3)c2ccccc21 | -10% (inactive)
COc1cc(OC)c2c(-c3cccc(-c4cccc(N)c4)c3)cc(=O)oc2c1 | -3.33% (inactive)
CC(C)Nc1ccc(Nc2ccnc3cc4ccccc4cc23)cc1 | -20% (inactive)
Cc1cccc(S(=O)(=O)N2C[C@H]3[C@@H](c4ccccc42)[C@H](CO)N3CC2CCCC2)c1 | 6.46% (inactive)
COc1ccc(-c2ccc3c(c2)[C@H]2[C@H](CCN2S(=O)(=O)c2ccc(OC)cc2)[C@H](CO)N3C)cc1 | -31.2% [at 8 µM] (inactive)
COc1cccc(-c2ccc([C@H]3[C@@H](CO)N(C(=O)c4ccccn4)[C@H]3C#N)cc2)c1 | 19.3% (inactive)
CN1c2ccc(-c3ccc(F)cc3)cc2[C@H]2[C@H](CCN2S(=O)(=O)c2cccc(F)c2)[C@@H]1CO | -28.6% [at 9 µM] (inactive)
Cc1ccccc1S(=O)(=O)N1C[C@@H]2N[C@H](C1)C2c1ccc(-c2cccc(C#N)c2)cc1 (stereo partly specified) | 0% (inactive)

SMILES | activity change, negative = more quenching (active)
CCCNC(=O)N1CC2(CN(S(=O)(=O)c3cccc(OC)c3)C2)c2c(n(C)c3cc(OC)ccc23)[C@H]1CO | 12.3% (inactive)
Cc1ccc(C)c(C2NC(=O)c3ccccc3N2)c1 (stereo unspecified) | -3.85% (inactive)
COC(=O)CSC1=C(C#N)C(c2ccc(C)o2)CC(=O)N1 (stereo unspecified) | -3.33% (inactive)
COc1ccccc1CNC(=O)Nc1nc(C(N)Cc2ccc(Cl)cc2)cs1 (stereo unspecified) | -13.3% (inactive)
CN(C)CCCN(C(=O)c1ccco1)c1nc(-c2ccc(Cl)cc2)cs1 | -3.85% (inactive)
O=C(CCc1ccccc1)NCC(c1ccco1)N1CCc2ccccc21 (stereo unspecified) | -6.46% (inactive)
CCOC(=O)c1oc2ccc(S(=O)(=O)n3nc(-c4ccccc4)cc3N)cc2c1C | 5.42% (inactive)
Cc1ccc(C(=O)N/N=C/c2cc(Br)ccc2O)cn1 | 16% (inactive)
Cc1ccc(-c2ccc3c(c2)O[C@H](CN(C)Cc2ccccn2)[C@@H](C)CN([C@@H](C)CO)S3(=O)=O)cc1 | 3.57% (inactive)
O=[N+]([O-])c1ccc(N=Nc2c(Cl)cc(O)cc2Cl)cc1 | 18.8% (inactive)
COc1ccc(OC)c2[nH]c(C(=O)N/N=C/c3ccccc3O)cc12 | 3.12% (inactive)
Cc1ccc(-c2ccc3c(c2)O[C@@H](CN(C)Cc2ccccn2)[C@H](C)CN([C@H](C)CO)S3(=O)=O)cc1 | -7.14% (inactive)
Cn1c(C(=O)c2ccccc2[N+](=O)[O-])nc2ccccc21 | -22.1% (inactive)
Cc1cccc(N2CCN(S(=O)(=O)c3cc(-c4cc(C)no4)ccc3C)CC2C)c1 (stereo unspecified) | -1.61% (inactive)
C[C@@H]1CN([C@H](C)CO)S(=O)(=O)c2ccc(-c3ccccc3)cc2O[C@H]1CN(C)Cc1ccccn1 | 8.74% (inactive)
COc1ccc(-c2ccc3c(c2)[C@H]2[C@H](CCN2S(=O)(=O)c2ccc(OC)cc2)[C@@H](CO)N3)cc1 | -10.7% [at 23.5 µM] (inactive)
O=C(C[C@@H]1CC[C@H]2[C@@H](COC[C@H](O)CN2Cc2ccc3c(c2)OCO3)O1)Nc1ccc(-c2ccccc2)cc1 | 21.4% [at 2.85 µM] (inactive)
COc1cc2c(-c3ccccc3)c(C)oc2cc1/C=N/NC(N)=S | -6.67% (inactive)
Cc1ccc(/C=N/NC(=O)c2c(-c3ccccc3)noc2C)c(O)c1 | 12.9% (inactive)
CO/N=C\CC(=O)Nc1ccc(Cl)cc1Cl | -3.12% (inactive)
CCOc1cc(/C=N/NC(=O)N/N=C/c2ccc(O)c(OCC)c2)ccc1O | -6.46% (inactive)
COc1ccc(C2c3ccc4ccccc4c3Oc3ncn(CCCO)c(=N)c32)cc1OC (stereo unspecified) | -6.46% (inactive)
CCOC(=O)c1c(NC(=O)C(=O)N/N=C/c2ccccc2O)sc2c1CCCCC2 | 0.208% (inactive)
O=c1c2ccccc2oc2cc(-c3ccc4[nH]ccc4c3)ccc12 | -16.7% (inactive)
O=C(NCCOc1ccccc1F)c1cc([N+](=O)[O-])ccc1N1CCOCC1 | 23.3% (inactive)
CCOc1ccc(C(=O)COC(=O)Cc2n[nH]c(=O)c3ccccc23)cc1 | 0% (inactive)

SMILES | activity change, negative = more quenching (active)
O=C1c2cccc3c(O)ccc(c23)C(=O)N1c1ccc(Cl)cc1 | -29% (inactive)
CCN1C(=O)c2cccc3c(S(=O)(=O)N(C(C)=O)c4ccc(OC(C)=O)cc4)ccc1c23 | 4.17% (inactive)
C/C(=N\Nc1ncnc2sc(C)c(C)c12)c1ccccn1 | -20% (inactive)
Cn1cccc1/C=C1\SC(=Nc2ccccc2)NC1=O | -16.7% (inactive)
CCc1cc(-c2nnn(CCC3COCCO3)c2CC)ccc1-c1cn(Cc2ccc3ccccc3c2)nn1 (stereo unspecified) | 6.67% (inactive)
COc1cc(NC(=O)c2csc(N)n2)cc(C(=O)Nc2cccc(C(F)(F)F)c2)c1 | 12.5% (inactive)
O=C(C1CCCCC1)N1CC(=O)N2[C@@H](CO)[C@H](c3ccc(C#Cc4cccc(F)c4)cc3)[C@@H]2C1 | -14.3% (inactive)
CC1=Nc2cc(C(=O)NCC3CCCO3)ccc2Sc2ccc(C)cc21 (stereo unspecified) | 6.46% (inactive)
COc1ccccc1NC(=S)N(Cc1ccco1)Cc1cc2cc(C)cc(C)c2[nH]c1=O | -13.3% (inactive)
CC(=O)O[C@H]1C(=O)[C@]2(C)[C@H]([C@H](OC(=O)c3ccccc3)[C@]3(O)C[C@H](OC(=O)[C@H](O)[C@@H](NC(=O)c4ccccc4)c4ccccc4)C(C)=C1C3(C)C)[C@]1(OC(C)=O)CO[C@@H]1C[C@@H]2O | 12.7% (inactive)
COc1cc2c(cc1OC)C(C)N(C(=O)Nc1cc(C)cc(C)c1)CC2 (stereo unspecified) | 0% (inactive)
C=CCN1c2ccccc2[C@]23C[C@@H](C(=O)OC)N(C(=O)c4cccs4)C2=NC(C(=O)OC)=C(C(=O)OC)[C@H]13 | 6.67% (inactive)
C[C@H]1CN([C@@H](C)CO)C(=O)Cc2cc(NC(=O)Nc3ccc(C(F)(F)F)cc3)ccc2O[C@H]1CN(C)S(=O)(=O)c1ccccc1 | 7.14% (inactive)
O=C(N/N=C\c1c(O)ccc2ccccc12)c1cncc(Br)c1 | -33.3% (inactive)
C[C@H]1CN([C@@H](C)CO)S(=O)(=O)c2ccc(C#Cc3ccc(F)cc3)cc2O[C@H]1CN(C)C(=O)NC1CCCC1 | 10.7% (inactive)
COc1ccc(OC)c(Nc2cc(C)nc3ccc(C)cc23)c1 | -17.9% (inactive)
C[C@H]1CN([C@@H](C)CO)S(=O)(=O)c2ccc(-c3ccc(C#N)cc3)cc2O[C@@H]1CN(C)Cc1ccccn1 | -1.72% (inactive)
Oc1ccc2ccccc2c1C=NNc1ccccn1 | -13.3% (inactive)
Cc1cccc(Nc2nc(N)nc(-c3oc4ccccc4c3C)n2)c1 | 3.33% (inactive)
CCOC(=O)c1ccc(Nc2sc(C(=O)c3cccc([N+](=O)[O-])c3)c(N)c2C#N)cc1 | -6.25% (inactive)
CCc1ccc(-c2nc(C(N)=O)c3[nH]c(=O)n(-c4ccccc4OC)c3n2)cc1 | -12.9% (inactive)
Nc1sc(-c2ccccc2)cc1-c1n[nH]c(=S)n1C1CCCCC1 | 0% (inactive)
Cc1ccc(C)c(CSc2nc3[nH]ncc3c(=O)[nH]2)c1 | 5.42% (inactive)

— PubChem BioAssay AID743402 (Broad Institute, 2014)
